The values below come from PubChem BioAssay (Tox21).

Assay [1] is described as follows: qHTS assay to identify small molecule antagonists of the retinoid acid receptor (RAR) signaling pathway - cell viability counter screen (AID 1159551). For activity change, negative = cytotoxicity: % is set by controls: 0 for no effect and ±100 for the full control effect. Note: nearly all actives have a fitted effect of over 35% in size. Note: potency is the fitted concentration of half-maximal effect. The essentials:
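Luminescent ATP quantitation (CellTiter-Glo) gave cell viability in C3RL4 cells exposed to test chemicals for 6 h at 37 C alongside 1 uM final retinol.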

Assay [2] can be described thus: qHTS assay to identify small molecule antagonists of the estrogen related receptor (ERR) signaling pathway from Tox21 library - cell viability counter screen (AID 1224834). Note: nearly all actives have a fitted effect of over 30% in size. Note: potency is the fitted concentration of half-maximal effect. In a few lines:
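Fluorescence from CellTiter-Fluor gives the viability read-out, taken 30 min after reagent addition. Before that, ERR cells seeded 6 h earlier were incubated with compounds for 17.5 h at 37 C.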
(In qHTS, concentration-response curves come from the screen itself.)

Assay [3] deals with Luciferin 4-monooxygenase (Photinus pyralis) (UniProt P08659). Nature of the assay: qHTS assay to identify small molecule inhibitors of firefly luciferase (AID 1224835). Note: nearly all actives have a fitted effect of over 25% in size. Note: potency is the fitted concentration of half-maximal effect. In a few lines:
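Quantitative HTS format; KM concentrations of both substrates. Purified P. pyralis FLuc activity quantified from luminescence images.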

A short description of assay [4]: qHTS assay to identify small molecule agonists of the constitutive androstane receptor (CAR) signaling pathway - cell viability counter screen (AID 1224836). Note: nearly all actives have a fitted effect of over 45% in size. Note: potency is the fitted concentration of half-maximal effect. In a few lines: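 Double-stable HepG2 hepatoma cells (hCAR plus CYP2B6-2.2kb) are treated for 23 h at 37 C with test compounds in 15-point concentration series. PK11195 at 0.75 uM final is co-added. Cell viability is quantified by CellTiter-Fluor.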

A short description of assay [5]: qHTS assay to identify small molecule antagonists of the constitutive androstane receptor (CAR) signaling pathway - cell viability counter screen (AID 1224837). Note: nearly all actives have a fitted effect of over 45% in size. Note: potency is the fitted concentration of half-maximal effect. In a few lines: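 HepG2-CYP2B6-hCAR cells, 2500/well, 4 hr pre-incubation; compound titration, 15 conc.; CITCO 50 nM final; 23 hr, 37 C/5% CO2; CellTiter-Fluor, fluorescence intensity.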
Assay [6] addresses Nuclear receptor subfamily 1 group I member 3 (Homo sapiens) (UniProt Q14994). Description: qHTS assay to identify small molecule antagonists of the constitutive androstane receptor (CAR) signaling pathway (AID 1224838).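 Note: HepG2 cells stably expressing hCAR with CYP2B6 luciferase reporter stimulated by CITCO; nearly all actives have a fitted effect of over 40% in size.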 Note: potency is the fitted concentration of half-maximal effect. The essentials: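 HepG2-CYP2B6-hCAR cells; 4 h pre-incubation; cpd (15 conc) + CITCO 50 nM final; 24 h, 37 C/5% CO2; ONE-Glo, luminescence.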
Assay [7] has the same target. Description: qHTS assay to identify small molecule agonists of the constitutive androstane receptor (CAR) signaling pathway (AID 1224839).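 Note: HepG2 cells stably carrying human CAR and a CYP2B6 luciferase reporter; series mostly up to about 92 µM; % is set by controls: 0 for no effect and ±100 for the full control effect; nearly all actives have a fitted effect of over 15% in size.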 The essentials:
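Readout: firefly luciferase luminescence via ONE-Glo. System: HepG2 double-stable for hCAR and CYP2B6-2.2kb. Conditions: 15-point compound titration, PK11195 at 0.75 uM final, 24 h incubation.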

The nature of assay [8]: qHTS assay to identify small molecule antagonists of the estrogen related receptor signaling pathway with the pleiotropic PPARgamma coactivator (PGC) from Tox21 10K library - cell viability counter screen (AID 1224840; active = well fitted cell-killing curve with a large enough effect in the repeat runs, not every such curve was filed as active; note: nearly all actives have a fitted effect of over 40% in size; note: potency is the fitted concentration of half-maximal effect). In a few lines:
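PGC/ERR cells, 2,000/well; 6 h pre-incubation 37 C/5% CO2; cpd in DMSO via pin tool; 17.5 h 37 C; CellTiter-Fluor, 30 min; fluorescence.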

In assay [9] the target is Thyrotropin receptor (Homo sapiens) (UniProt P16473). Nature of the assay: qHTS assay to identify small molecule agonists of the thyroid stimulating hormone receptor (TSHR) signaling pathway (AID 1224843; calls by dose curve; note: nearly all actives have a fitted effect of over 45% in size; note: potency is the fitted concentration of half-maximal effect). The essentials: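 Cell line HEK293 with TSHR; density 800/well. Exposure 30 min RT. Readout HTRF cAMP (cAMP-d2/anti-cAMP-cryptate), 1 h RT before reading.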
Assay [10] in a line: qHTS assay to identify small molecule agonists of the hypoxia (HIF-1) signaling pathway - cell viability counter screen (AID 1224844; calls by dose curve; note: nearly all actives have a fitted effect of over 50% in size; note: potency is the fitted concentration of half-maximal effect). The essentials: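 ME-180 HRE-bla cells, 2,000/well, 0.5% dialyzed FBS; 5 hr settle, 17 hr compound at 37C/5% CO2; CCF4-AM reporter read first, then CellTiter-Glo luminescence after 30 min RT.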
Assay [11] can be described thus: qHTS assay to identify small molecule antagonists of the estrogen related receptor signaling pathway with the pleiotropic PPARgamma coactivator (PGC) from Tox21 10K library (AID 1224841; call rule not given here; note: actives are mostly falling curves and most rising ones were filed inactive; nearly all actives have a fitted effect of over 50% in size; note: potency is the fitted concentration of half-maximal effect). In a few lines: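 PGC/ERR cell line, 2,000 cells/well; 6 h pre-incubation 37 C/5% CO2; compounds (DMSO) pinned in; 18 h, 37 C; One-Glo, 30 min RT; luminescence.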
A short description of assay [12]: qHTS assay to identify small molecule agonists of the estrogen related receptor signaling pathway with the pleiotropic PPARgamma coactivator (PGC) from Tox21 10K library (AID 1224842). Note: % is set by controls: 0 for no effect and ±100 for the full control effect; nearly all actives have a fitted effect of over 15% in size. The essentials:
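PGC/ERR reporter cells (NTP line) were seeded 2,000 per well, rested 6 h at 37 C/5% CO2, then pin-dosed with compounds in DMSO for 18 h at 37 C; luciferase read by One-Glo luminescence after 30 min at room temperature.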

Assay [13] is described as follows: qHTS assay to identify small molecule agonists of the retinoic acid receptor (RAR) signaling pathway (AID 1159553). Note: % is set by controls: 0 for no effect and ±100 for the full control effect. The essentials:
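Luminescence from a RARE-driven luciferase reporter in C3RL4 cells served as the read-out, measured after 30 min with detection reagent at room temperature. Compounds in DMSO were applied for 6 hr at 37 C following overnight seeding.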

A short description of assay [14]: qHTS assay to identify small molecule antagonists of the estrogen related receptor (ERR) signaling pathway - cell viability counter screen (AID 1224818). Note: potency is the fitted concentration of half-maximal effect. In a few lines:
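Multiplexed counter screen to separate cytotoxic compounds from true ERR modulators. ERR cells received DMSO-dissolved compounds after a 6 h pre-incubation, were exposed 17.5 h at 37 C, then assayed with CellTiter-Fluor fluorescence.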

Assay [15] can be described thus: qHTS assay to identify small molecule agonists of the estrogen related receptor (ERR) signaling pathway (AID 1224820). Note: % is set by controls: 0 for no effect and ±100 for the full control effect. In a few lines:
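Cells: ERR line from NTP, 2,000/well. Pre-incubation 6 h, 37 C/5% CO2. Compound (DMSO) pin transfer, 18 h 37 C. One-Glo, 30 min RT, luminescence.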

Assay [16] is described as follows: qHTS assay to identify small molecule antagonists of the estrogen related receptor signaling pathway with the pleiotropic PPARgamma coactivator (PGC) cell viability counter screen (AID 1224822; note: potency is the fitted concentration of half-maximal effect). The essentials: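 Cells: PGC/ERR, 2,000/well, 1536-well format. Pre-incubation 6 h, 37 C/5% CO2. Compound exposure 17.5 h, 37 C. Detection: CellTiter-Fluor, 30 min, fluorescence.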

The nature of assay [17]: qHTS assay to identify small molecule agonists of the estrogen related receptor signaling pathway with the pleiotropic PPARgamma coactivator (PGC) (AID 1224823). Note: % is set by controls: 0 for no effect and ±100 for the full control effect. The essentials:
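Steps: plate PGC/ERR cells at 2,000 cells/well; incubate 6 h, 37 C/5% CO2; pin-transfer compounds (DMSO); incubate 18 h, 37 C; add One-Glo; 30 min RT; read luminescence.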

The subject of assay [18] is estrogen-related receptor alpha (ERRalpha) with PGC-1alpha coactivator, human. Nature of the assay: qHTS assay to identify small molecule antagonists of the estrogen related receptor signaling pathway with the pleiotropic PPARgamma coactivator (PGC) (AID 1224821; calls by dose curve;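 note: series mostly up to about 46 µM; % is set by controls: 0 for no effect and ±100 for the full control effect; lower luminescence signal means antagonism of PGC/ERR signalling; nearly all actives have a fitted effect of over 50% in size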). The essentials:
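Luminescent read-out (One-Glo, 30 min at room temperature) following 18 h treatment of PGC/ERR cells at 37 C with compounds delivered in DMSO. Cells had settled 6 h at 37 C/5% CO2 before dosing.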

Assay [19] can be described thus: qHTS assay to identify small molecule antagonists of the retinoic acid receptor (RAR) signaling pathway (AID 1159552; note: % is set by controls: 0 for no effect and ±100 for the full control effect; nearly all actives have a fitted effect of over 50% in size). In a few lines:
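Antagonism of retinol-induced RARE reporter activity was measured in C3RL4 cells. Exposure to compounds and 1 uM final retinol lasted 6 hr at 37 C, with luminescence as endpoint.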

Where “and” joins values, the source holds several entries; their conditions need not be identical. Identical values can stand only once. Inconclusive results are not listed. A number with no mark means an inactive call. Calls of active or inactive are those of the source. Unless noted, calls come from the whole dose curve; as a rule, active = well fitted curve in the direction sought with a large enough effect in the repeat runs; inconclusive = weak or mixed curves; inactive = no such curve, though single readings can be large; an effect the other way counts as inactive or inconclusive.

Luciferin 4-monooxygenase (Photinus pyralis), sequence (P08659 whole entry, looked up): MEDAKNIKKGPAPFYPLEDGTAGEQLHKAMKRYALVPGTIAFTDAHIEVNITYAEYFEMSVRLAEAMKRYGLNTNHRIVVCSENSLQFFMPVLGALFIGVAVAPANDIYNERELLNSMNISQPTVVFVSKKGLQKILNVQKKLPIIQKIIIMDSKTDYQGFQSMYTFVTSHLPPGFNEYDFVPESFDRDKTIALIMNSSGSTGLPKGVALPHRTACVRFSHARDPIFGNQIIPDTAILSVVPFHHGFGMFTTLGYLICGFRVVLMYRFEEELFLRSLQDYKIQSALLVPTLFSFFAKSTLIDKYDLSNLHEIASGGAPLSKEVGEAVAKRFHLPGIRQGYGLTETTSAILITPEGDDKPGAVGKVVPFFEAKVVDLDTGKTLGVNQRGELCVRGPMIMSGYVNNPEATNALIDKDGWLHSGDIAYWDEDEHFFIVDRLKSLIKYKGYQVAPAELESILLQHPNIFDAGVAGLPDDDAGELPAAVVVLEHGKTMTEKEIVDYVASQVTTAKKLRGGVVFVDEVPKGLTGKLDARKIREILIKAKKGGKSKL
Nuclear receptor subfamily 1 group I member 3 (Homo sapiens), sequence (Q14994 whole entry, looked up): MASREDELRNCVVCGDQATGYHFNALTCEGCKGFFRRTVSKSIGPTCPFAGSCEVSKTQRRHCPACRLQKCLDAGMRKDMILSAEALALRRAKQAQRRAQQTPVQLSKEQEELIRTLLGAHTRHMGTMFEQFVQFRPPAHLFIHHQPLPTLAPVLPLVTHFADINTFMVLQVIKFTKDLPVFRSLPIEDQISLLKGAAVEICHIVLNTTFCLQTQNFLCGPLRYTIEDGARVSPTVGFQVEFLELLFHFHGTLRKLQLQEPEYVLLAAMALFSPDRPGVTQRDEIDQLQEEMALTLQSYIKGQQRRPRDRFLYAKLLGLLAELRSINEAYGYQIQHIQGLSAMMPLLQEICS
Thyrotropin receptor (Homo sapiens), sequence (P16473 whole entry, looked up): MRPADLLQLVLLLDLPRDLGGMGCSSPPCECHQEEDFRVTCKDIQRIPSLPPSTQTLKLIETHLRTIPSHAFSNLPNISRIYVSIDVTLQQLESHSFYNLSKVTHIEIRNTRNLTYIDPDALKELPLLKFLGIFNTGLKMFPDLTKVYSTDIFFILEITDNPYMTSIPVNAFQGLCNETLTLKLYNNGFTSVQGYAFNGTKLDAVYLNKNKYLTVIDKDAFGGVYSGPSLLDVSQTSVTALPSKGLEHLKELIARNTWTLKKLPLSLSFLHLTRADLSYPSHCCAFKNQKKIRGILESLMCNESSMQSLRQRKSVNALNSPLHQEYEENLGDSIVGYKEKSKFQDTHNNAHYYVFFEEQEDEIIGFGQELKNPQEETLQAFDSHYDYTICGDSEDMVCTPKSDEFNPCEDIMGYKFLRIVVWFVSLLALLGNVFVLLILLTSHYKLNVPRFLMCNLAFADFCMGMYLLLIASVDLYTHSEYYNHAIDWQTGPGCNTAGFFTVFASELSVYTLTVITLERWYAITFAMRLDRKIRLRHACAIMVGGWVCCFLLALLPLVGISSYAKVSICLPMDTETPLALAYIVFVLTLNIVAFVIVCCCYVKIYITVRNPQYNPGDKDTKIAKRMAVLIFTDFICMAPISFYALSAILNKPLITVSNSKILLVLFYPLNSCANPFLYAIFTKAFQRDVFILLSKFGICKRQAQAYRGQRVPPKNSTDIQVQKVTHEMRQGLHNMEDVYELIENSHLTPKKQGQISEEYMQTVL

`Cc1c(C)c2c(c(C)c1O)CCC(C)(COc1ccc(CC3SC(=O)NC3=O)cc1)O2` (stereo not given): the Potency result in assay [1], in assay [2], in assay [3], in assay [4], in assay [5] and in [6] was “inactive” in each case. The Potency result in assay [7], in assay [8], in assay [9] and in assay [10] was “inactive” throughout.
On to `C=CC(=O)OCC(CO)(COC(=O)C=C)COC(=O)C=C`, for which the Potency in assay [1] is 61.3 µM (active); in assay [2] it was 6.88 µM (active) and 13.7 µM (active); in assay [4] it was 13.7 µM (active) and 54.5 µM (active); in assay [5] it was 9.72 µM (active) and 24.3 µM (active); in assay [8], 6.13 µM (active) and 12.2 µM (active); in [11] it was 13.7 µM (active) and 24.3 µM (active). Moreover, the Potency in assay [9] was 6.13 µM (active) and 9.69 µM (active); in assay [10], 4.38 µM (active) and 17.4 µM (active). The Potency result in [3] and in assay [12] was “inactive” each time.
On to `CCN1/C(=C/C=C/c2sc3ccccc3[n+]2CC)Sc2ccccc21`, for which the Potency in assay [1] was 14.6 µM (active); in assay [2] it was 5.8 µM (active); in assay [3] it was 9.52 µM (active); in assay [4] it was 13 µM (active); in assay [5], 11.6 µM (active); in assay [6] it was 14.6 µM (active). Moreover, in assay [8], the Potency is 6.51 µM (active). Moreover, the activation is -9.24% [at 19 µM] in [7] and 1.82% [at 19 µM] in [9]. The activity change, negative = cytotoxicity in assay [10] was 19.1% [at 15.8 µM].
Consider `CS(=O)(=O)CCNCc1ccc(-c2ccc3ncnc(Nc4ccc(OCc5cccc(F)c5)c(Cl)c4)c3c2)o1`, for which the Potency result in assay [1], in assay [13], in assay [3], in [6], in assay [7] and in [9] was “inactive” each time. The Potency in [2] was 6.68 µM (active); in assay [8], 33.5 µM (active); in assay [10], 10.7 µM (active).
Consider `COc1cccc2c1C(=O)c1c(O)c3c(c(O)c1C2=O)C[C@@](O)(C(=O)CO)C[C@@H]3O[C@H]1C[C@H](N)[C@H](O[C@@H]2CCCCO2)[C@H](C)O1`, for which the Potency entry in [1], in assay [13], in assay [7], in [11] and in assay [9] was “inactive” in each case. Further, the Potency in assay [2] was 9.44 µM (active); in [4], 7.5 µM (active); in assay [5] it was 8.41 µM (active); in [6], 0.944 µM (active); in assay [10] it was 12 µM (active).
As for `Cc1cccc(S(=O)(=O)O)c1C`, the Potency entry in assay [1], in [13], in [2], in assay [3], in assay [4] and in assay [5] was “inactive” in each case. In addition, the Potency result in assay [6], in assay [8], in assay [9] and in assay [10] was “inactive” throughout.
`CCCCCCCC(=O)[O-].CCCCCCCC(=O)[O-].[Zn+2]`: the Potency entry in [1], in assay [2], in assay [4], in assay [5], in assay [6] and in [7] was “inactive” in each case. For the same compound, the Potency entry in assay [8] and in assay [10] was “inactive” in each case. Further, the Potency in assay [3] was 34.7 µM (active).
For the compound `N=C1N=C(N)c2cc3ccccc3cc21`, the figures for the Potency in assay [14] and in assay [16] were 25.3 µM (active) and 20.9 µM (active), respectively. The compound was classed as inactive in [15] and in assay [17].
For the compound `OCCN1CCN(CC/C=C2/c3ccccc3Sc3ccc(C(F)(F)F)cc32)CC1`, the compound was classed as inactive in [15] and in [17]. Further, the Potency result in assay [18] and in assay [16] was “inactive” throughout.
Turning to `O=CC=C(c1ccccc1)c1ccccc1`, the Potency entry in [19], in assay [3], in assay [4], in [5], in assay [6] and in [10] was “inactive” each time.
Consider `CCCCCCCCOc1ccccc1C(=O)Nc1ccc(C(=O)OCC[N+](C)(CC)CC)cc1`, for which the Potency entry in [13], in assay [3], in assay [4], in assay [5], in assay [6] and in assay [7] was “inactive” in each case. The Potency result in assay [8] was “inactive”. For the same compound, the Potency in [10] is 7.56 µM (active).
